# Screens from PubChem.
# Hits are enriched below; roughly 18% of the tested compounds scored in any of these assays.
# GCN5L2 inh – blocks human GCN5L2 histone acetyltransferase; Potency, µM (top dose mostly 58.9 µM), for inactives: at the top dose activity change, negative = inhibition, actives largely listed as inhibitors; AID 504327; GCN5L2 HAT assay, ThioGlo1 CoA-SH fluorescence; 390,000 compounds, 0.21% hits
#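 Compounds, pin-transferred from DMSO stocks, meet 20nM GCN5L2 for 15 min before the reaction begins with H3(1-25) peptide (75uM) and acetyl-CoA (70uM). Thiol-reactive ThioGlo1 reports CoA release over 20 min at room temperature.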
# DT40 TDP1 no CPT – qHTS for Inhibitors of human tyrosyl-DNA phosphodiesterase 1 (TDP1): qHTS in cells in absence of CPT; DT40 Tdp1-/- hTDP1 cells, no CPT, ATP luminescence, 48 h; Potency, µM (doses to about 46.2 µM), without a hit: at the top dose activity change, negative = growth inhibition, actives largely listed as inhibitors; 420,000 compounds, 15% hits; AID 686978, 2013; further: nearly all actives have a fitted effect of over 55% in size
#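 A cellular qHTS used chicken DT40 cells lacking endogenous Tdp1 but carrying stably transfected human TDP1. Compounds were applied without camptothecin, and cell growth kinetics were judged by ATP-dependent luminescence after ≥48 hr.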
# VDR inhibitor – vitamin D3 receptor (human) inhibition; P11473; VDR-SRC2-3 peptide fluorescence polarization, 2 h; Potency, µM, inactives show max response, negative = inhibition, actives largely listed as inhibitors; 400,000 compounds, 0.93% hits
# Target sequence (P11473 whole entry, looked up): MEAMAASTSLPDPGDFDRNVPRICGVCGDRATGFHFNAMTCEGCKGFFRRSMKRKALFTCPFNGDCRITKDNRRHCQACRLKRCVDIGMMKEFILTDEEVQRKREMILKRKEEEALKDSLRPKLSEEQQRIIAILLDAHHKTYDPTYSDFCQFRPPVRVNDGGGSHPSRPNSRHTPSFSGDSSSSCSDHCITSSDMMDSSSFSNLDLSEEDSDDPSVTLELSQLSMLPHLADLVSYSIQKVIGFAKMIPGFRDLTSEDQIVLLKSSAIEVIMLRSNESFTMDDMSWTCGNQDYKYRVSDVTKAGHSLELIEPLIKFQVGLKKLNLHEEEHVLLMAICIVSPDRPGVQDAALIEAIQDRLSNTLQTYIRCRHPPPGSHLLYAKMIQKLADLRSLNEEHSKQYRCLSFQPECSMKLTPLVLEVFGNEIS
#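 Fluorescence polarization assay of small-molecule disruption of VDR binding to coregulator peptide SRC2-3. Compounds and controls pin-transferred, then read after 2 h incubation at ambient room temperature.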
# TDP1 block – blocks human tyrosyl-DNA phosphodiesterase 1; Q9NUW8; recombinant TDP1, AlphaScreen DNA substrate cleavage; Potency, µM (top dose mostly 130 µM), for inactives: top-dose activity change, negative = inhibition, most hits filed as inhibitors; 350,000 compounds, 0.28% hits; further: nearly all actives have a fitted effect of over 40% in size
#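 Here, a 5' biotin and 3' phosphotyrosine-FITC DNA oligonucleotide reports Tdp1 activity: intact substrate bridges AlphaScreen beads, while cleavage leaves a 3' phosphate and drops signal. All incubations at room temperature.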
# TDP1 cell CPT – growth inhibition of DT40 Tdp1-/-;hTDP1 cells with camptothecin (screen for TDP1 inhibitors). chicken DT40 Tdp1-/-;hTDP1 cells + 20 nM CPT, ATP luminescence, 48 h. Potency, µM (doses to about 46.2 µM), inactives show at the top dose activity change, negative = growth inhibition, actives largely listed as inhibitors. 420,000 compounds, 12% hits; further: nearly all actives have a fitted effect of over 55% in size
#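 Cell growth measured by CellTiter-Glo luminescence after a minimum 48 h, 37 C compound exposure with 20 nM CPT in Tdp1-knockout DT40 cells stably expressing hTDP1, seeded 400/well; qHTS titration format.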
# PLK1 PBD inh – inhibitors of human PLK1 polo-box domain binding | P53350 | Plk1 PBD binding of FITC phosphopeptide, fluorescence polarization | Potency, µM, inactives show max response, negative = inhibition, usual class: inhibitors | 360,000 compounds, 2.8% hits; further: series mostly up to about 57 µM; nearly all actives have a fitted effect of over 65% in size
# Numbers without * were called inactive; ? = inconclusive; . = not tested or not shown; ! = a repeat was not active; [ ] = remark or other dose. The call rests on the fitted dose curve; in most records, active means well fitted curve in the direction sought with a large enough effect; inconclusive means small, poorly fitted or top-dose-only effect, or another doubt; inactive means no such curve, though single readings can be large; an effect the other way counts as inactive or inconclusive. On the % scale 0 is the no-effect control and ±100 the full control effect; potency means the concentration at half of the fitted maximal effect.
SMILES,GCN5L2 inh,DT40 TDP1 no CPT,VDR inhibitor,TDP1 block,TDP1 cell CPT,PLK1 PBD inh
CCC(COC)NCc1cn(-c2ccc(OC)cc2)nc1-c1cccc(F)c1 (stereo unspecified),8%,23µM*,61%,-3%,16µM*,-12%
Cc1ccc(CN2CCSc3ccc(C(=O)NC4CCCC4)cc32)cc1,-4%,?,5%,-3%,16µM*,-13%
NC(=NC1C2CC3CC(C2)CC1C3)Nc1ccc(I)cc1 (stereo unspecified),-8%,3.7µM*,7%,9%,4.1µM*,.
CCCN1CCc2c(sc(NC(=O)c3ccc(S(=O)(=O)N(C)c4ccccc4)cc3)c2C(N)=O)C1,-2%,?,14%,5%,21µM*,0%
O=C(O)/C=C/c1ccc2ccccc2c1,.,-2%,.,.,2%,.
Cc1ccc(NC(=O)c2cc(-c3ccc(F)cc3)on2)cc1C,1%,-15%,-30%,3%,-21%,24µM*
O=C(O)COCCN1CCN(C(c2ccccc2)c2ccc(Cl)cc2)CC1 (stereo unspecified),-2%,15µM*!,-5%,8%,?,-9%
CN(C)c1ccc(CNC(=O)C2CCN(S(=O)(=O)c3cn(C)cn3)CC2)cc1,22%,-23%,12%,4%,1%,.
Cc1ccc(NC(=O)CN2C(=O)CC(c3ccc(C)c(C)c3)=Nc3ccccc32)cc1,0%,18µM*,3%,10%,21µM*,.
CC(=O)Nc1ccc(C(=O)CSc2nnc(-c3ccccc3)n2-c2ccccc2)cc1,0%,.,4%,2%,.,.
Cc1nc(-c2ccccc2)nc2[nH]c(C(C)C)cc(=O)c12,2%,21µM*,-6%,-3%,?,-10%
COc1ccc(N/N=C(C)/C(=N/O)C(=O)Nc2ccccc2)cc1,-26%,15µM*,8%,8%,?,-24%
CCOC(=O)c1sc(NC(=O)c2nc3nc(C)cc(C(F)F)n3n2)c(C(=O)OC(C)C)c1C,2%,-1%,-26%,3%,0%,.
COc1ccc(-c2ccc3c(c2)C2CC3CCN2S(=O)(=O)c2ccccc2C)cc1 (stereo unspecified),.,16µM*,-3%,.,?,-17%
O=c1[nH]cnc2sc(-c3ccccc3)cc12,-4%,-12%,-4%,3%,-25%,-8%
COc1ccc(CC(=O)NNC(=O)CCC(=O)Nc2cc(C)ccc2C)cc1,-7%,-22%,89µM*,-4%,-3%,?
CCc1ccc(CCC(=O)Nc2sc3c(c2C#N)CCCC3)o1,-6%,3.5µM*,-12%,2%,5µM*,-22%
O=c1n(Cc2ccccc2)c(O)c2n1Cc1ccccc1N=C2c1ccccc1,.,?,.,.,0%,-4%
COc1ccccc1CNC(=O)COC(=O)c1ccc(Cl)c(N)c1,-17%,1%,2%,1%,19%,-16%
CCOC(=O)[C@]12CCC=C1N(CCC1=CCCCC1)C(=O)[C@H](CC(=O)NCCCCc1ccccc1)C2,.,21µM*,.,.,?,-9%
CCNC(=O)c1ccc(C)c(-n2c(C)nc3cccnc32)c1,-6%,-1%,16%,3%,4%,.
COc1cc(CNCCc2ccc(F)cc2)ccc1OCc1ccc(Cl)nc1,-7%,21µM*,7%,-2%,18µM*,-4%
COc1ccc(Cl)cc1NC(=O)CSc1nccn1Cc1ccco1,-1%,?,3%,9%,?,.
COC(=O)[C@H]1C[C@H]2CC[C@H](O)C[C@H]2N1Cc1c(F)cccc1Cl,.,.,.,5%,.,.
COc1ccc(C(=O)/C=C/c2ccccc2)cc1,-14%,23µM*,25µM*,8%[56.1 µM],?,.
SMILES,GCN5L2 inh,DT40 TDP1 no CPT,VDR inhibitor,TDP1 block,TDP1 cell CPT,PLK1 PBD inh
COc1ccc(N2CCN(C(CNC(=O)C(=O)NCCC3=CCCCC3)c3ccco3)CC2)cc1 (stereo unspecified),7%,?,4%,4%,?,-8%
C/C(=N\NC(=O)Cc1ccc(Cl)cc1)c1ccc(F)cc1,-4%,?,-17%,3%,-13%,-10%
Cc1ccc2nc(-c3ccccc3C)c(CN(CC3CCCO3)C(=O)c3cccs3)cc2c1 (stereo unspecified),.,-9%,.,.,-6%,.
CCOc1ccccc1NS(=O)(=O)c1cn(C)c(=O)n(C)c1=O,-20%,22%,-14%,.,-5%,-19%
Cc1cc(C)nc(NC(=NCCc2c[nH]c3ccccc23)NC(=O)Nc2cccc([N+](=O)[O-])c2)n1,-6%,7.3µM*,9%,5%,13µM*,-1%
CCN(CC(=O)Nc1ccc2c(c1)OCCO2)CC(=O)Nc1ccccc1C(F)(F)F,-3%,-23%,-24%,4%,-28%,0%
CCOC(=O)Cc1cnc(NC(=O)CSc2nc(N)cc(=O)[nH]2)s1,4%,?,?,-3%,?,17µM*
COc1cc(/C=C(\C#N)C(=O)Nc2nnc(C(F)(F)F)s2)ccc1OCc1ccc(C(F)(F)F)cc1C(F)(F)F,7.9µM*,.,?,6%,.,.
CCc1nc2ccc(C(=O)NCCCN3CCCC3=O)cn2c1N(C)Cc1ccc(OC)cc1,.,?,.,.,16µM*,3%
O=C(NCC1(N2CCOCC2)CCCCC1)c1cnn(-c2nccc(-c3cccs3)n2)c1C1CC1,.,21µM*,.,.,?,.
CCC(C)c1ccc(S(=O)(=O)N2CCN(CC(O)COCC3CCCO3)CC2)cc1 (stereo unspecified),-1%,-12%,-15%,-5%,-3%,-5%
O=C(C[n+]1cccc(Br)c1)c1cccc([N+](=O)[O-])c1,.,-20%,.,.,-1%,.
O=C(O)CCN1C(=O)c2ccc(Oc3ccc([N+](=O)[O-])cc3)cc2C1=O,-1%,-5%,-15%,.,-7%,-7%
COc1cc2c(cc1OC)CN(C(=O)CCNC(=O)c1ccccc1Cl)CC2,0%,5%,-5%,0%,-14%,-3%
COc1cccc(-c2nc(CS(=O)(=O)CC(=O)NCCc3ccc(OC)cc3OC)c(C)o2)c1,-9%,23µM*,2%,5%,18µM*,-13%
CC1=C(/C=N/Nc2ccc([N+](=O)[O-])cc2[N+](=O)[O-])C(C)(C)CCC1,-4%,18µM*,-9%,8%,?,-3%
CCc1noc(C)c1C(=O)N1CCC(CCC(=O)Nc2cccc(OC)c2)CC1,-24%,8.2µM*,3%,0%,9.2µM*,2%
NCCC[C@@H](CC(=O)N[C@@H]1CCNC[C@H]1C(=O)N[C@H](CC(=O)N[C@@H](CCC(=O)O)CC(=O)O)Cc1ccccc1)NC(=O)C[C@H](Cc1ccccc1)NC(=O)[C@@H]1CNCC[C@H]1N,.,.,-13%,2%,.,.
Cc1ccc(Cn2c(C)c(C(=O)NCc3cccs3)sc2=O)cc1,.,-30%,.,.,?,-4%
